Drawing on PubChem BioAssay AID1851 (National Center for Advancing Translational Sciences (NCATS), 2009), this text covers AC50 and activity, negative = inhibition for 100 molecules.

As usually defined, the AC50 is the concentration at which the activity in the assay is half-maximal.

SMILES strings stand for the structures. Screen size: about 16,000 compounds; about 5,800 (36%) were called active. Not shown: some 23% with an inconclusive outcome. The list shows a part of the results. Values without a mark were called inactive. Calls follow the shape of the dose curve; as a rule, active = well fitted curve in the direction sought with a large enough effect; inconclusive = small, poorly fitted or top-dose-only effect, or effect the other way; inactive = no such curve, though single readings can be large or run the other way.
% is scaled to controls: 0 for no effect and ±100 for the full control effect.

Sequence of Cytochrome P450 2C19 (Homo sapiens) (P33261 whole entry, looked up): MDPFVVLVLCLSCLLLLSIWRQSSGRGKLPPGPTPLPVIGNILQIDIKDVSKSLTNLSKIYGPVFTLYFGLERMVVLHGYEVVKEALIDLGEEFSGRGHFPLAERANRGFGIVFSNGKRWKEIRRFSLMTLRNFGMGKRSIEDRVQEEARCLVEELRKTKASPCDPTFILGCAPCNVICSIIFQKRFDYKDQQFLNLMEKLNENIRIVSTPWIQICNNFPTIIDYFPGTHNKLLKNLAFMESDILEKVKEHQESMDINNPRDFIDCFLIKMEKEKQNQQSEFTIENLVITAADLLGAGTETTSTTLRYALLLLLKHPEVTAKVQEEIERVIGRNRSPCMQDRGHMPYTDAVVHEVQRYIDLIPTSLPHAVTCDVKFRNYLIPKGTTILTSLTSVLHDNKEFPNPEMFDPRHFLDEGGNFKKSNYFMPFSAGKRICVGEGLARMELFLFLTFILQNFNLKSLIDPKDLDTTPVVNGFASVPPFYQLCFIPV

The assay concerns the target Cytochrome P450 2C19 (Homo sapiens) (UniProt P33261). Description: Cytochrome panel assay with activity outcomes. The conditions noted are these: recombinant CYP, pro-luciferin dealkylation, luminescence, p450-cyp2c19; series mostly up to 57.1 µM.
Regarding `COc1cc(CNCc2ccccn2)ccc1OCc1ccc(Cl)cc1Cl`, the half-maximal activity concentration (AC50) is 3.98 µM (active).

Turning to `OC(c1ccccc1)(c1ccc(F)cc1)C(c1ccccc1)N1CCOCC1` (stereo not given), the AC50 was 2.82 µM (active). For `NC1=N[C@H](c2ccc(Cl)cc2)N(c2ccc(S(=O)(=O)Nc3ncccn3)cc2)C(N)=N1`, the activity, negative = inhibition was 8.72% [at 11.4 µM]. On to `Cc1ccccc1OCC(=O)OC1CCN(C)CC1`, for which the AC50 result is “inactive”.

Turning to `COc1ccc(CCNC(=O)c2ccccc2NC(=O)c2ccco2)cc1OC`, the AC50 is 11.2 µM (active). In the case of `CC1CCc2c(C(=O)Nc3nccs3)csc2C1` (stereo not given), the concentration at half-maximal activity (AC50) is 2.82 µM (active). With `CCn1c(COc2ccc(C)cc2)nnc1SCc1ccc(C#N)cc1`, the concentration at half-maximal activity (AC50) is 15.8 µM (active). Consider `CN(CC(=O)Nc1ccc(F)c(F)c1)S(=O)(=O)c1cccc2nsnc12`, for which the AC50 is 3.55 µM (active). The same measure, in the same setting: to `CC(=O)N1CCC[C@@]2(CCN(Cc3ccccc3)C2)C1` belongs “inactive”; to `CCC(C)(C)n1nnnc1C(C(C)C)N(Cc1ccco1)Cc1cc2cc3c(cc2[nH]c1=O)OCO3` (stereo not given), 10 µM (active). Same read-out and setting: next, `NC(=O)C1(N2CCCCC2)CCN(C(=O)c2cccn3c(=O)c4cc(Cl)ccc4nc23)CC1`: 14.1 µM (active); `CCN(CC)c1ccc(NC(=O)c2cnn(CC)c2)cc1`: 28.2 µM (active); `O=C(N/N=C/c1cccc(OC2CSC2)c1)c1ccccc1O`: “inactive”. Consider `CC(=O)[C@H]([C@@H](c1ccccc1)N1CCOCC1)N1CCOCC1`, for which the activity, negative = inhibition was 7.37% [at 11.4 µM]. As for `O=[N+]([O-])c1ccc2nc(-c3ccc(Cl)cc3)n(OCc3ccccc3)c2c1`, the AC50 entry is “inactive”. For the molecule `CN1CCN(c2ncc3nc(-c4cn(C)c5ccccc45)c(=O)n(-c4ccccc4)c3n2)CC1`, the AC50 result is “inactive”. On to `O=C(CSCc1ccccc1Cl)NN1C(=O)c2ccccc2C1=O`, for which the half-maximal activity concentration (AC50) was 10 µM (active).

In the case of `CN(C)S(=O)(=O)Nc1ccccn1`, the activity, negative = inhibition was -1.75% [at 11.4 µM].

`[N-]=[N+]=NC[C@@H]1O[C@@H](n2cnc3c(N)ncnc32)[C@@H]2O[C@@H]21`: the activity, negative = inhibition was 18.5% [at 11.4 µM]. For `CC(C)NC(=O)N1CCCC2(CCN(C(=O)c3ccco3)CC2)C1`, the AC50 result is “inactive”.

Regarding `c1ccc(C(c2ccccc2)N2CC[C@@]3(CCCNC3)C2)cc1`, the AC50 entry was “inactive”. Consider `O=C(NCC(c1cccs1)N1CCOCC1)c1ccco1` (stereo not given), for which the concentration at half-maximal activity (AC50) was 8.91 µM (active).

Consider `NCCSSCCN`, for which the AC50 entry was “inactive”.

`CSCC[C@@H]1NC(=O)C/C=C\[C@@H](C)COC(=O)[C@@H](C)COC1=O`: the activity, negative = inhibition was 30.8% [at 11.4 µM].

Take `COc1ccc(C(=O)NCS(=O)(=O)c2ccc(C)cc2)cc1`: the concentration at half-maximal activity (AC50) is 6.31 µM (active).

For the molecule `CNC(=S)Nc1ccc(Nc2ccccc2)cc1`, the AC50 is 5.62 µM (active). Still for that read-out and setting: next, `CSC(=NC#N)N1CCN(c2ccc(Cl)cc2)CC1`: 0.708 µM (active); `Cc1ccc(CNC(=O)C2CC(c3ccccc3[N+](=O)[O-])=NO2)cc1` (stereo not given): 3.16 µM (active); `COc1ccc(OC)c(Nc2nc(-c3cccc([N+](=O)[O-])c3)nc3ccccc23)c1`: “inactive”. Still for that read-out and setting: to `COC(=O)[C@@]1(Cc2ccccc2)[C@H]2c3cc(C(=O)N(C)C)n(Cc4ccsc4Br)c3C[C@H]2CN1C(=O)c1ccccc1` belongs 2 µM (active).

Take `COc1cccc(-c2nc(NCc3ccccc3OC)c3ccccc3n2)c1`: the AC50 was 7.94 µM (active). Consider `Cc1ccccc1-c1cncnc1Nc1ccccc1`, for which the AC50 was 3.16 µM (active).

Take `O=c1[nH][nH]c(C(F)(F)F)c1C=Nc1ccccc1`: the AC50 entry was “inactive”.

Take `NS(=O)(=O)c1cc2c(cc1Cl)N[C@@H](C(Cl)Cl)NS2(=O)=O`: the activity, negative = inhibition is 4.71% [at 25.6 µM].

With `Cn1c(-c2ccc(F)cc2)cnc1NCc1cccc(F)c1`, the AC50 is 6.31 µM (active). On the same count and under the same terms, next, `Cc1ccc(-c2c3c(nc4sc(C(N)=O)c(N)c24)CCC3)cc1`: 14.1 µM (active); `Cc1c(NC(=O)Cn2ccc([N+](=O)[O-])n2)c(=O)n(-c2ccccc2)n1C`: “inactive”. Turning to `COc1ccc(/C=C/C(=O)Nc2ccccc2C(=O)N2CCCC2)cc1`, the AC50 result was “inactive”. The same measure, in the same setting: to `CN(C)c1ccc(-c2cc(-n3ccnc3)ncn2)cc1` belongs 7.94 µM (active); to `COc1ccc(C(N)=O)cc1NC(=O)c1cccc(F)c1`, “inactive”. On the same count and under the same terms, next, `O=C(NCc1ccc(F)cc1)C(c1ccncc1)N(C(=O)c1csnn1)C1CC1` (stereo not given): 3.55 µM (active); `CN1CCN(c2ncncc2-c2ccccc2C(F)(F)F)CC1`: 15.8 µM (active). The same measure, in the same setting: to `CN1CCCC2(CCN(C(=O)c3cnccn3)CC2)C1` belongs “inactive”; to `COc1ccc(N2CCN(c3nc(Nc4ccc(F)cc4)nc(OC)n3)CC2)cc1`, “inactive”. With `c1ccc(-c2nnn(CCN3CCCCC3)n2)cc1`, the concentration at half-maximal activity (AC50) was 1.26 µM (active). On to `O=c1c2c(-c3ccc(Cl)cc3)csc2nc2n1CCC2`, for which the concentration at half-maximal activity (AC50) is 8.91 µM (active). On the same count and under the same terms, to `COc1ccccc1N1CCN(CCn2c(=O)[nH]c3c([nH]c4ccccc43)c2=O)CC1` belongs “inactive”; to `O=C(NCCCc1ccccc1)c1cccs1`, 2.51 µM (active). The same measure, in the same setting: next, `Cc1ccc(NC(=O)NCCCc2ccccc2)cc1`: 2.51 µM (active); `CN(C)c1ccc(-c2cncnc2-n2ccnc2)cc1`: 3.98 µM (active). As for `CCCSc1nc(C)cc(C)c1C(N)=O`, the AC50 entry was “inactive”.

Turning to `O=C(COc1ccc(Cl)cc1)N(Cc1ccccc1)c1ccccn1`, the half-maximal activity concentration (AC50) is 0.501 µM (active). Still for that read-out and setting: to `N=C(N)c1ccccc1` belongs “inactive”; to `CS(=O)(=O)N(CC(=O)Nc1cccc(F)c1)c1cccc([N+](=O)[O-])c1`, 7.94 µM (active).

As to `CCCCSc1nnc(-c2ccc(C)cc2)n1C`, the AC50 was 14.1 µM (active).

For the molecule `COc1ccc(OC)c(NC(=O)CC(Cc2ccccc2OC)C(=O)O)c1` (stereo not given), the AC50 result was “inactive”. The same measure, in the same setting: next, `CN1CCN(c2cc(-c3ccc(N(C)C)cc3)ncn2)CC1`: “inactive”; `CCOc1ccc(C(=O)Nc2cnn(Cc3ccc(Cl)c(Cl)c3)c2)cc1`: 3.55 µM (active). Still for that read-out and setting: to `CCCNC(=O)OC[C@H]1O[C@@H](CCO/N=C\[C@@H](NS(=O)(=O)c2ccc(C)cc2)[C@H](C)/C=C\CC(=O)OC)C=C[C@@H]1Oc1ccc(OC)cc1` belongs 3.16 µM (active); to `Cc1cc(C)c(C#N)c(OCC(=O)c2ccc(Br)cc2)n1`, 3.16 µM (active); to `C[N+](C)(C)CC(=O)O`, “inactive”. The same measure, in the same setting: next, `COc1ccc(CCN(C)CCc2ccc(OC)c(OC)c2)cc1OC`: “inactive”.

With `C=CCOc1cccc(CNn2cn[nH]c2=S)c1`, the concentration at half-maximal activity (AC50) was 7.94 µM (active). In the case of `O=C(CCCn1c(=S)[nH]c2ccc(Br)cc2c1=O)N1CCN(c2ccccn2)CC1`, the half-maximal activity concentration (AC50) is 2.51 µM (active). `COc1ccc(N(CC(=O)Nc2cccc(C)c2)S(=O)(=O)c2c(C)n[nH]c2C)cc1`: the AC50 was 0.794 µM (active).

In the case of `COc1ccc(NC(=O)CSc2nnc(C3CC3)n2N)cc1`, the AC50 result is “inactive”. On the same count and under the same terms, to `COc1cccc(-c2cc(NCc3ccc(OC)cc3OC)ncn2)c1` belongs 5.01 µM (active); to `COc1ccc(-n2c(=O)c(-c3cn(C)c4ccccc34)nc3cnc(N4CCNCC4)nc32)cc1`, “inactive”; to `CC[C@@]12CCCN3CCc4c(n(c5ccccc45)[C@](O)(C(=O)OC)C1)[C@H]32`, “inactive”.

As for `CC(C)(CC(=O)Nc1ccccc1)C(=O)O`, the activity, negative = inhibition is 43% [at 11.4 µM].

Consider `C[C@@H](CNC(N)=O)NC(N)=O`, for which the activity, negative = inhibition was 25.4% [at 11.4 µM].

Take `Cc1noc(C)c1-c1nccc(N2CCN(C)CC2)n1`: the AC50 entry was “inactive”. On the same count and under the same terms, next, `COc1cccc(-c2ccc3ncnc(N4CCOCC4)c3c2)c1`: 3.98 µM (active). The same measure, in the same setting: to `COc1ccc2[nH]cc(CCNc3ccnc(-c4ccccc4C)n3)c2c1` belongs 2.51 µM (active). With `c1ccn(-c2ccc(N3CCOCC3)cc2)c1`, the AC50 result is “inactive”. As for `COCCn1c(=O)c(-c2ccccc2)nc2cnc(OC)nc21`, the AC50 result was “inactive”. Still for that read-out and setting: next, `O=C(Nc1ccccc1)N1CC[C@@]2(CCCN(C(=O)c3cnccn3)C2)C1`: “inactive”; `CC(Oc1ccccc1)C(=O)Nc1nc2c(s1)C(=O)CC(C)(C)C2` (stereo not given): 7.08 µM (active). For `COc1cccc(-c2[nH]nc3c2C(c2ccc(C)o2)C(C#N)=C(N)O3)c1` (stereo not given), the half-maximal activity concentration (AC50) is 1.78 µM (active).

Consider `CCCn1nnnc1-c1cccc(Cl)c1`, for which the AC50 was 5.01 µM (active). For `COc1ccc2[nH]c3c(c2c1)CN(C)CC3`, the AC50 entry was “inactive”. With `Clc1ccccc1-c1nc(NC2CCNCC2)c2ccccc2n1`, the AC50 entry is “inactive”. Consider `O=c1cc(CN2CCN(c3ccc(F)cc3)CC2)c2cc3c(cc2o1)CCCC3`, for which the AC50 entry was “inactive”.

In the case of `CCCCC1=NN2C(=N)CC(=O)N=C2S1`, the AC50 entry is “inactive”.

Take `C[C@H]1[C@H](C)OC(=O)C[C@H](O)C[C@H](O)C[C@H](O)CC[C@H](O)[C@H](O)CC(=O)C[C@H](O)[C@H](C(=O)O)[C@H](O)C[C@H](O[C@@H]2O[C@@H](C)[C@H](O)[C@@H](N)[C@@H]2O)C=CC=CC=CC=CCCC=CC=C[C@@](C)(O)[C@H]1O`: the activity, negative = inhibition is 33.3% [at 11.4 µM]. With `CCCCOc1ccc(C(=O)CCN2CCCCC2)cc1`, the AC50 entry is “inactive”. On to `CSc1nc(N)nc(-c2cccs2)c1C#N`, for which the concentration at half-maximal activity (AC50) was 7.94 µM (active).

As for `COC(=O)CSc1ncc(OC)c(OC)n1`, the AC50 entry was “inactive”. Same read-out and setting: next, `Clc1ccc(-c2ccnc(Oc3cc(Cl)ccc3Cl)n2)cc1`: 0.316 µM (active); `O=C(NC1CCCC1)c1cnn2c(C(F)(F)F)cc(-c3ccco3)nc12`: 11.2 µM (active); `Cc1ccnc2nc(C(=O)OCC(=O)Nc3ccc4c(c3)OC(F)(F)O4)nn12`: “inactive”.

As to `CCCCC#Cc1ccccc1CC(=O)Nc1ccccc1`, the half-maximal activity concentration (AC50) is 0.794 µM (active). As for `COc1ccccc1-c1nnc(NC(C)=O)s1`, the AC50 entry is “inactive”. Same read-out and setting: next, `COc1ccccc1C(c1nnnn1C(C)(C)C)N1CCCc2ccccc21` (stereo not given): 4.47 µM (active); `CCC(CC)c1nnc(NC(=O)COc2ccc3c(C)cc(=O)oc3c2)s1`: “inactive”.

With `Clc1ccc(CO[C@@H](Cn2ccnc2)c2ccc(Cl)cc2Cl)cc1`, the AC50 was 0.0631 µM (active). For `COc1ccc(/C=C(/C#N)C(=O)Nc2cc(C)ccc2C)cc1C(=O)O`, the AC50 entry is “inactive”.

With `CCCC[S@@](=N)(=O)CC[C@@H](N)C(=O)O`, the AC50 result was “inactive”.

As to `CN(C)C(=O)c1ccc(-c2ccc3ncnc(NCCN4CCOCC4)c3c2)cc1`, the AC50 entry was “inactive”. Still for that read-out and setting: to `O=C(c1ccncc1)N1CCC2(CCN(Cc3nccs3)CC2)CC1` belongs “inactive”.
